# PubChem BioAssay (NCI)
# Several values for one entry are separate records, joined by “and”; a condition that tells them apart may be missing. Identical values can stand only once. The panel holds about 83,000 compounds, 20% with a hit somewhere; the sample as a whole holds those more often.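 The endpoint reported here, percent growth, reads 100 for growth as untreated, 0 for no net growth and -100 for all cells dead.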 The source holds several records for some structures; these can differ, active in one and inactive in another. Activity calls are given as the source filed them. Rule for the calls: active = growth percent below 10; inactive = the rest.
# Columns and labels:
# Assay in all cases: NCI-60 one-dose screen, 48 h (100 = growth as untreated, 0 = no growth, -100 = all killed)
# Conditions in all cases: 10 µM unless noted
# [1] = system: SR leukemia
# [2] = system: RPMI-8226 leukemia
# [3] = system: OVCAR-8 ovarian
# [4] = system: OVCAR-5 ovarian
# [5] = system: OVCAR-4 ovarian
# [6] = system: SK-OV-3 ovarian
# [7] = system: IGROV1 ovarian
# [8] = system: OVCAR-3 ovarian
# [9] = system: HS 578T breast
# [10] = system: NCI/ADR-RES ovarian
# [11] = system: T-47D breast
# [12] = system: BT-549 breast
# [13] = system: MDA-MB-435 melanoma
# [14] = system: SW-620 colon
# [15] = system: MCF7 breast
# [16] = system: HCT-116 colon
# [17] = system: HCC-2998 colon
# [18] = system: KM12 colon
Structure (SMILES),growth [1],growth [2],growth [3],growth [4],growth [5],growth [6],growth [7],growth [8],growth [9],growth [10],growth [11],growth [12],growth [13],growth [14],growth [15],growth [16],growth [17],growth [18]
O=C(Nc1ccc([N+](=O)[O-])cc1Cl)c1cc(Cl)ccc1O,-3.74% (active),-31.8% (active) and 1.92% (active),-20.6% (active) and 5.74% (active),23.6% (inactive) and 41.7% (inactive),22.6% (inactive) and 17.4% (inactive),4.16% (active) and 12.8% (inactive),14.4% (inactive),-10.7% (active) and -2.45% (active),-6.4% (active) and -20.7% (active),-26.7% (active) and -15.9% (active),-7.5% (active) and 3.54% (active),-35.7% (active) and -74.7% (active),-20% (active) and -17.3% (active),0.797% (active) and 1.64% (active),3.12% (active),-45.4% (active) and -78.2% (active),-23.1% (active) and -28.9% (active),-58.1% (active) and -25.8% (active)
O=C1c2ccccc2C(=O)N1/N=C/c1ccc2c(c1)OCO2,82% (inactive),88.5% (inactive),100% (inactive),93.1% (inactive),113% (inactive),97.5% (inactive),101% (inactive),108% (inactive),78.7% (inactive),110% (inactive),99.9% (inactive),97.2% (inactive),114% (inactive),107% (inactive),91.3% (inactive),95% (inactive),116% (inactive),113% (inactive)
CCOc1ccc2cc(-c3nn(CC4CCN(C)CC4)c4ncnc(N)c34)ccc2c1,65.4% (inactive) and -27.1% (active),75.9% (inactive) and 2.42% (active),94.4% (inactive) and 65.2% (inactive),88.4% (inactive) and 80.8% (inactive),91.4% (inactive) and 70.5% (inactive),83.1% (inactive) and 85.2% (inactive),81.5% (inactive) and 61.3% (inactive),97.8% (inactive) and 59.3% (inactive),79.3% (inactive) and 35.8% (inactive),93.7% (inactive) and 63.1% (inactive),68.5% (inactive) and 54.7% (inactive),71.6% (inactive) and 45.7% (inactive),95.4% (inactive) and 15.9% (inactive),91% (inactive) and 65.6% (inactive),85.7% (inactive) and 55.5% (inactive),63.2% (inactive) and 24.4% (inactive),,89.4% (inactive) and 66.5% (inactive)
C#CCN(C)Cc1ccccc1,108% (inactive) and 101% (inactive),98.2% (inactive) and 107% (inactive),101% (inactive) and 98% (inactive),116% (inactive),112% (inactive) and 114% (inactive),104% (inactive) and 103% (inactive),103% (inactive) and 120% (inactive),111% (inactive) and 104% (inactive),119% (inactive) and 96.1% (inactive),101% (inactive) and 102% (inactive),96.9% (inactive) and 99.3% (inactive),94.6% (inactive) and 141% (inactive),107% (inactive) and 98.3% (inactive),104% (inactive) and 103% (inactive),118% (inactive) and 95.9% (inactive),99.6% (inactive) and 86.9% (inactive),103% (inactive) and 97.7% (inactive),109% (inactive) and 102% (inactive)
Oc1c(Cl)cc(Cl)cc1Sc1cc(Cl)cc(Cl)c1O,42.1% (inactive) and 77.1% (inactive) and 107% (inactive),11.8% (inactive) and -29% (active) and 41.3% (inactive),31.7% (inactive) and 2.65% (active) and 71.7% (inactive),49.9% (inactive) and 102% (inactive),78.1% (inactive) and 38.2% (inactive) and 93.3% (inactive),74.6% (inactive) and 96.4% (inactive),56.5% (inactive) and 33.3% (inactive) and 73.7% (inactive),47.1% (inactive) and 11.6% (inactive) and 76.5% (inactive),47.9% (inactive) and 53.5% (inactive) and 78.2% (inactive),15.8% (inactive) and 10.8% (inactive) and 82.7% (inactive),77.4% (inactive) and 52.2% (inactive) and 80.7% (inactive),32.1% (inactive) and 77% (inactive),51% (inactive) and 26.6% (inactive) and 92.5% (inactive),15.7% (inactive) and 26.6% (inactive) and 83% (inactive),73.1% (inactive) and 5.37% (active) and 69.8% (inactive),18.7% (inactive) and 11.8% (inactive) and 76.7% (inactive),50% (inactive) and 23.1% (inactive) and 86% (inactive),46.7% (inactive) and 21% (inactive) and 80.2% (inactive)
CCN(CC)CCOc1ccc2c(c1)C(=O)c1cc(OCCN(CC)CC)ccc1-2,93% (inactive),67.1% (inactive) and 7.54% (active),46.5% (inactive) and 59.3% (inactive),108% (inactive),60.7% (inactive) and 40.7% (inactive),90% (inactive) and 87.6% (inactive),78.3% (inactive),96.1% (inactive) and 70.5% (inactive),97.8% (inactive) and 91.7% (inactive),69.7% (inactive) and 70.8% (inactive),111% (inactive) and 131% (inactive),96% (inactive) and 76.3% (inactive),73.4% (inactive) and 67% (inactive),34.5% (inactive) and 26.1% (inactive),30.1% (inactive) and 7.03% (active),44.2% (inactive) and 13.2% (inactive),,54.8% (inactive) and 40.4% (inactive)
CN(Cc1ccccc1)Cc1ccccc1,105% (inactive),110% (inactive),117% (inactive),103% (inactive),113% (inactive),113% (inactive),99.4% (inactive),106% (inactive),108% (inactive),102% (inactive),92.8% (inactive),106% (inactive),105% (inactive),112% (inactive),97.9% (inactive),103% (inactive),99.4% (inactive),98.5% (inactive)
Oc1ccccc1C=NCC1CCC(CN=Cc2ccccc2O)CC1 (stereo not drawn),69.4% (inactive),90.9% (inactive),79.9% (inactive),67.6% (inactive),116% (inactive),95% (inactive),68.1% (inactive),116% (inactive),114% (inactive),80.4% (inactive),96.9% (inactive),113% (inactive),104% (inactive),47.4% (inactive),,52.8% (inactive),101% (inactive),107% (inactive)
Nc1cc(-c2cccc(OC(F)(F)F)c2)nc2ccc(N3CCCC3)cc12,-22.2% (active) and -23.6% (active) and -23.8% (active),4.74% (active) and 17.6% (inactive) and 10.6% (inactive),11.4% (inactive) and 13.7% (inactive) and 7.39% (active),31.7% (inactive) and 38.4% (inactive) and 30.1% (inactive),52.5% (inactive) and 55.2% (inactive) and 56.6% (inactive),36% (inactive) and 5.93% (active),23.7% (inactive) and 25.6% (inactive) and 24.4% (inactive),4.65% (active) and 2.53% (active) and -33% (active),-0.422% (active) and 13.7% (inactive) and 27.5% (inactive),5.44% (active) and 3.14% (active) and 11.7% (inactive),99.2% (inactive) and 100% (inactive) and 87.9% (inactive),16.2% (inactive) and 26.9% (inactive) and 3.22% (active),-9.34% (active) and -21.4% (active) and -35.8% (active),26.8% (inactive) and 32% (inactive) and 21.7% (inactive),,2.86% (active) and 5.92% (active) and 2.47% (active),-31.7% (active) and 2.5% (active) and -33.8% (active),10.1% (inactive) and 14.3% (inactive) and 3.24% (active)
